From article PMC10726135, “HNF4α isoforms regulate the circadian balance between carbohydrate and lipid metabolism in the liver”
Whole data set: some 18,000 sequences, median “log2 normalized intensity” near 0.36, cut for the highest 2% near 7.3. Only a selection was taken, and the highest values are over-represented in it overall.

What follows are sequences tested against T1, HNF4alpha8 (COS-7 nuclear extract) (Homo sapiens, UniProt P41235-5 1-452) (assay: protein-binding microarray; COS-7 nuclear extract on double-stranded Agilent 4x180k PBM; binding buffer, salt, pH and temperature not given in the material; high values mean tight binding). Details: chain copies: 2; label: 3' end of strand 1 on the slide; dsDNA, one strand shown.
T1 sequence: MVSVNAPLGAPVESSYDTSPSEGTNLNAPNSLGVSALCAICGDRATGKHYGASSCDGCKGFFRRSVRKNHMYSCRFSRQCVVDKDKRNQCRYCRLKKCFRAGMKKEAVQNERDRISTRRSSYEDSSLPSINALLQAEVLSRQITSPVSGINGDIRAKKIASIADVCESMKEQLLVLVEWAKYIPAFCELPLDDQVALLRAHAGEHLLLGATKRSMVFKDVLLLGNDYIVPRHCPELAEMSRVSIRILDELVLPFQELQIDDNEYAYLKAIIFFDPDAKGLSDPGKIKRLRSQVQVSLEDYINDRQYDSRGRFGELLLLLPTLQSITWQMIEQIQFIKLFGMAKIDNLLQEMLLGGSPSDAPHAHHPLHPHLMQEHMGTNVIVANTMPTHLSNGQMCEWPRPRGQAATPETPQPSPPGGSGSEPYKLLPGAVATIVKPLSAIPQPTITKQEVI
Procedure, shortened: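 Nuclear extracts of COS-7 cells transiently transfected with a human HNF4α isoform were applied to a custom Agilent SurePrint G3 4x180k array bearing ~44,000 double-stranded ~60-nt test sequences, each in quadruplicate. The bound protein was imaged on an Agilent G2565CA scanner at 2-µm resolution. Binding signal is the normalized, background-corrected gProcessedSignal from Agilent software.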

Sequence	binding signal
CATTCACATGACCTTTGTCCGTTCCTGCCTGCCTAGGGAGATTAGAGTATCGGTCGA	6.63 log2 normalized intensity
AGTGCCATGTAATCAAACTGAACTTTGAAAGCCTAGGGAGATTAGAGTATCGGTCGA	4.48 log2 normalized intensity
AAACATCAAGGAAGAGAACTCCCTATCCCCGCCTAGGGAGATTAGAGTATCGGTCGA	1.36 log2 normalized intensity
TTACTTTTGCAAGGTTTGTTCTTATCATGCGCCTAGGGAGATTAGAGTATCGGTCGA	0.712 log2 normalized intensity
GCCTGCCCCTCTGACCTCTCCTCCTACCTTGCCTAGGGAGATTAGAGTATCGGTCGA	3.39 log2 normalized intensity
AGTGCGATGATCATGGCTCACTGCACCTTGGCCTAGGGAGATTAGAGTATCGGTCGA	0.737 log2 normalized intensity
GGAGACCTGAAACTAGACCAAGAAGACTTTGCCTAGGGAGATTAGAGTATCGGTCGA	-0.267 log2 normalized intensity
TCTTGGAATGTTGAACCTTTCTTTGTCTTTGCCTAGGGAGATTAGAGTATCGGTCGA	2.31 log2 normalized intensity
CTGTGCTTTGTTTACTTAACCTTTGATCATGCCTAGGGAGATTAGAGTATCGGTCGA	7.84 log2 normalized intensity
CTATTCTCTAAACTCTGGGCTCTATTTGGAGCCTAGGGAGATTAGAGTATCGGTCGA	0.51 log2 normalized intensity
TTTGAAAGAAAGAGACCTTTACCCTGACCTGCCTAGGGAGATTAGAGTATCGGTCGA	4.47 log2 normalized intensity
GAGGCTGAAGTGAAGTTACAAAGGTCACACGCCTAGGGAGATTAGAGTATCGGTCGA	6.46 log2 normalized intensity
TATCAGCTTTGAGACACCTGGCCAAGTACAGCCTAGGGAGATTAGAGTATCGGTCGA	-0.899 log2 normalized intensity
CTTTCCTGGTGCCTCCTTATCTCCCCAACTGCCTAGGGAGATTAGAGTATCGGTCGA	3.48 log2 normalized intensity
GAACAAAGGTTGGTGTGAACCAGGGTTAAGGCCTAGGGAGATTAGAGTATCGGTCGA	1.59 log2 normalized intensity
CCGTCCTGTCCTGGACTTTCCTTTGTTGGGGCCTAGGGAGATTAGAGTATCGGTCGA	2.84 log2 normalized intensity
AATTCATCTCTAAGCTACTGAAAATGACCTGCCTAGGGAGATTAGAGTATCGGTCGA	3.88 log2 normalized intensity
GGAGGGAACAGCAAGACTTTGGCCCTGCAGGCCTAGGGAGATTAGAGTATCGGTCGA	0.278 log2 normalized intensity
AGTGGAATGTGCCCTTTGACCTCTCTCTCCGCCTAGGGAGATTAGAGTATCGGTCGA	8.33 log2 normalized intensity
ATCTCACACAGTACTTTGTACATGGGAATAGCCTAGGGAGATTAGAGTATCGGTCGA	1.8 log2 normalized intensity
CCAACAGGTGAAGACATGCTGGTGTGTGATGCCTAGGGAGATTAGAGTATCGGTCGA	0.875 log2 normalized intensity
ACTGCCCGCTGGCCTCCCCATCCTCATGACGCCTAGGGAGATTAGAGTATCGGTCGA	2.93 log2 normalized intensity

Sequence	binding signal
GAATAATCCCCTCCTGGACTTTGGTCTCATGCCTAGGGAGATTAGAGTATCGGTCGA	8 log2 normalized intensity
CAGGTATTTGCTCTGTGATAGCCTTTTACCGCCTAGGGAGATTAGAGTATCGGTCGA	1.5 log2 normalized intensity
GAGGCCAGTTTGACCTTTGCATTCTTACCCGCCTAGGGAGATTAGAGTATCGGTCGA	7.03 log2 normalized intensity
GGGCCCTGACCTCAAGTGACCTTTGACCTCGCCTAGGGAGATTAGAGTATCGGTCGA	12 log2 normalized intensity
AAGTTCATGGAAAGTTTCACTTTCTCTTATGCCTAGGGAGATTAGAGTATCGGTCGA	0.0777 log2 normalized intensity
AAAGCCACCCCTTTCTCCTCTCTTTCCATAGCCTAGGGAGATTAGAGTATCGGTCGA	0.633 log2 normalized intensity
TCTGCTTGCCATTAATGAAAACTGCACTTCGCCTAGGGAGATTAGAGTATCGGTCGA	2.38 log2 normalized intensity
GTACCTTGACCTTCTCTGTTAACCCTTTGCGCCTAGGGAGATTAGAGTATCGGTCGA	4.52 log2 normalized intensity
ATTAGAGAACATGTACTTTGTACTGCTTATGCCTAGGGAGATTAGAGTATCGGTCGA	4.99 log2 normalized intensity
GTTGGACTTTGGACCTTTGTGTGTGTGTGTGCCTAGGGAGATTAGAGTATCGGTCGA	8.31 log2 normalized intensity
TTGAACCTTGGGTCTGTAATCTCACAACTCGCCTAGGGAGATTAGAGTATCGGTCGA	1.98 log2 normalized intensity
AAGCTCTGGAGTCCAAAGGTCAGCAAGCCTGCCTAGGGAGATTAGAGTATCGGTCGA	8.14 log2 normalized intensity
TCCAGAATTGTGTGGTTATCTGTTGGGGAAGCCTAGGGAGATTAGAGTATCGGTCGA	2.14 log2 normalized intensity
TCTTTTTAATCAATAATCTTTGCCCTTGAAGCCTAGGGAGATTAGAGTATCGGTCGA	3.49 log2 normalized intensity
ATGGAAGGACCTTGGACTGAAGACTGGAACGCCTAGGGAGATTAGAGTATCGGTCGA	3.17 log2 normalized intensity
AGAAGTTGGACTTTGTACATTCCAAATACGGCCTAGGGAGATTAGAGTATCGGTCGA	7.64 log2 normalized intensity
TGAATGATCAAAGGTTGGTTTTTGGAGACAGCCTAGGGAGATTAGAGTATCGGTCGA	3.36 log2 normalized intensity
TATGCTTTTATTTAACTTCTGGGGGCAAGGGCCTAGGGAGATTAGAGTATCGGTCGA	2 log2 normalized intensity
CTTTCTTTGTCTGTGTAGACTCATCTGGTGGCCTAGGGAGATTAGAGTATCGGTCGA	1.89 log2 normalized intensity
CATTCTACCCCTGTGGTTGACCTTTAGTCTGCCTAGGGAGATTAGAGTATCGGTCGA	8.33 log2 normalized intensity
CTTTGACCTCAGAGAGCCGGAAACTCCACCGCCTAGGGAGATTAGAGTATCGGTCGA	-0.861 log2 normalized intensity
GACCTTCAGATGCAGTCCAGAAGGTCAGGAGCCTAGGGAGATTAGAGTATCGGTCGA	4.19 log2 normalized intensity

Sequence	binding signal
AAATGAAGTGGTATCCTGCAGTCAGTCTGAGCCTAGGGAGATTAGAGTATCGGTCGA	-0.508 log2 normalized intensity
TAAACCTGTTTGGTATCTACTCGGCAAAACGCCTAGGGAGATTAGAGTATCGGTCGA	1.28 log2 normalized intensity
TTCTTCCTGTTTGACCTTCGAACCCTTGCCGCCTAGGGAGATTAGAGTATCGGTCGA	9.64 log2 normalized intensity
AAAGGCCTTTGAAGCTTGAAGGAGTATATGGCCTAGGGAGATTAGAGTATCGGTCGA	0.256 log2 normalized intensity
CTGACATTCTCCACTTGGTGACTGTCATTTGCCTAGGGAGATTAGAGTATCGGTCGA	0.274 log2 normalized intensity
TGTGGGTTCAAATCCATTCAGCAGCGTGTAGCCTAGGGAGATTAGAGTATCGGTCGA	-0.128 log2 normalized intensity
GTACTTAAAAATGCCTTTCATCTTTGAGAAGCCTAGGGAGATTAGAGTATCGGTCGA	0.583 log2 normalized intensity
AAGTGACCCTGGTCTTTGCCCTTTCCTAGAGCCTAGGGAGATTAGAGTATCGGTCGA	3.98 log2 normalized intensity
CTGTCGTCCCAGGGCAAAGGTCACCAGCTAGCCTAGGGAGATTAGAGTATCGGTCGA	7.57 log2 normalized intensity
GGCTAAACCTAGCCCCCTTTCCCTTATCTTGCCTAGGGAGATTAGAGTATCGGTCGA	2.81 log2 normalized intensity
ATGCTAAAGTCTACATTCTAGATGACCCCTGCCTAGGGAGATTAGAGTATCGGTCGA	6.17 log2 normalized intensity
GGCATTCTGACCTTTGTCTCCAGGCAAACTGCCTAGGGAGATTAGAGTATCGGTCGA	5.6 log2 normalized intensity
AGGTACTAAGAGATTTGAATATGTACATGGGCCTAGGGAGATTAGAGTATCGGTCGA	0.942 log2 normalized intensity
GTGCACTTTGACCCTGCTGTAGTGTGTAAGGCCTAGGGAGATTAGAGTATCGGTCGA	5.69 log2 normalized intensity
CTACTACTTGACCTTTGAAACATATCCAGAGCCTAGGGAGATTAGAGTATCGGTCGA	6.31 log2 normalized intensity
TCAGCCTTCTCCGCGGCGGGCCCTCGACCTGCCTAGGGAGATTAGAGTATCGGTCGA	0.757 log2 normalized intensity
TGGGGACCTTTGGGCTCTGACCCGAAGGGTGCCTAGGGAGATTAGAGTATCGGTCGA	2.6 log2 normalized intensity
ATCTTATCAGCAAGGGCATTTGCGTAGGCTGCCTAGGGAGATTAGAGTATCGGTCGA	-0.794 log2 normalized intensity
GCCACATCCCCCACACCGAGATAGTAGAGAGCCTAGGGAGATTAGAGTATCGGTCGA	3.27 log2 normalized intensity
CCTAAAATTGACCTTTGATCACTCATGGGCGCCTAGGGAGATTAGAGTATCGGTCGA	8.68 log2 normalized intensity
AGATTCTTTCTTCCTTTTGAAAAAGTGAGTGCCTAGGGAGATTAGAGTATCGGTCGA	0.567 log2 normalized intensity
CACTGTCTCAGGGTCCACATTCCAGGAATAGCCTAGGGAGATTAGAGTATCGGTCGA	2.44 log2 normalized intensity

Sequence	binding signal
GGAATCTTGCCCTGTCGCCCAGGCTGGAATGCCTAGGGAGATTAGAGTATCGGTCGA	1.58 log2 normalized intensity
ATGAAGCAAGAGTCCAAATTCCTAGCCCTCGCCTAGGGAGATTAGAGTATCGGTCGA	2.14 log2 normalized intensity
CTGGACTTTGGCTGCAAAATTTGAACAAAAGCCTAGGGAGATTAGAGTATCGGTCGA	2.14 log2 normalized intensity
TCTTTTGACCTTTGCCTCATTCTTATTGCCGCCTAGGGAGATTAGAGTATCGGTCGA	5.61 log2 normalized intensity
TGCTGGAGATGAGGCTCAGACCTGACCTTTGCCTAGGGAGATTAGAGTATCGGTCGA	7.17 log2 normalized intensity
CCTAAATCTAAGCTGGACTTTGAACTTCATGCCTAGGGAGATTAGAGTATCGGTCGA	9.68 log2 normalized intensity
TGTATACTTATGTAGAAAGATATCTCTGTGGCCTAGGGAGATTAGAGTATCGGTCGA	1.3 log2 normalized intensity
CCTCAGTGTGGGACTTTGGTCTGCTGAGTCGCCTAGGGAGATTAGAGTATCGGTCGA	3.95 log2 normalized intensity
AAGACAGGGGCTATTTCTGACCTTTGCACCGCCTAGGGAGATTAGAGTATCGGTCGA	10.2 log2 normalized intensity
CAAAACTTTAGGACTTTGAACCTTGGGTCTGCCTAGGGAGATTAGAGTATCGGTCGA	7.83 log2 normalized intensity
CCCACAGAGGGGGTTTGTTTTTTGCCCTTTGCCTAGGGAGATTAGAGTATCGGTCGA	5.27 log2 normalized intensity
GGTCAGCAATGTGGACTTTGTCCTGTGGGCGCCTAGGGAGATTAGAGTATCGGTCGA	8.67 log2 normalized intensity
CTTTCATCTTTGCGGTGAGCATTTGTTTAGGCCTAGGGAGATTAGAGTATCGGTCGA	0.99 log2 normalized intensity
CTGGACTATGCCTTGAACTTTAAGGCACCTGCCTAGGGAGATTAGAGTATCGGTCGA	1.67 log2 normalized intensity
AAGTCCAAAGTTCTTGGCCAGGCATGGAGAGCCTAGGGAGATTAGAGTATCGGTCGA	2.75 log2 normalized intensity
AACATGGACTTTGTTGTTTGCCTCTGAAAAGCCTAGGGAGATTAGAGTATCGGTCGA	2.8 log2 normalized intensity
GGACTTTGGCCTTACTTGGCCTGTTTGCTGGCCTAGGGAGATTAGAGTATCGGTCGA	5.89 log2 normalized intensity
GGGTATGAATTTAACCTTTGCTCTCTGAAAGCCTAGGGAGATTAGAGTATCGGTCGA	6.63 log2 normalized intensity
GGACTTGGTAAAGTCAATAATCTAGAAACCGCCTAGGGAGATTAGAGTATCGGTCGA	0.338 log2 normalized intensity
